Results filed as inconclusive are left out. The source made the active and inactive calls. Calls come from the whole dose curve; as a rule, active = well fitted inhibition curve with a large enough effect; inconclusive = small, poorly fitted or top-dose-only effect; inactive = no such curve, though single readings can be large or run the other way.
The compounds below were run against Retinal dehydrogenase 2 (Homo sapiens) (UniProt O94788) (assay: qHTS for Inhibitors of the Aldehyde Dehydrogenase Family (ALDH1A2) Confirmation screens (AID 2061314; note: nearly all actives have a fitted effect of over 65% in size)). Conditions: ALDH1A2 enzyme inhibition qHTS confirmation; series mostly up to 45.9 µM; activity, negative = inhibition: at the top concentration.
% is set by controls: 0 for no effect and ±100 for the full control effect.

activity, negative = inhibition, inactive:
COc1ccccc1CC(=O)NCc1cccnc1-n1cnc2ccccc21 -1.72%
N#Cc1cc2c(=O)n3ccccc3nc2n(-c2nnc(SCc3ccc(F)cc3)s2)c1=O -28.4%
CCCc1cnc2c(c1SCC(=O)N(C)c1ccccc1)c(=O)n(C)c(=O)n2C -14.3%
O=c1c2cn[nH]c2nc(SCc2cccc(Br)c2)n1-c1ccc(Cl)cc1 -14.6%
Cc1ccc(Cc2nc3ccccc3nc2SCC(=O)Nc2cccc(C(F)(F)F)c2)cc1 -26.5%
COc1cc(-c2noc(-c3ccc(NC4CCCCC4)c([N+](=O)[O-])c3)n2)cc(OC)c1OC -26.3%
COC(=O)c1cc(C)nc2c1c(=O)nc(SCc1ccccc1C)n2C1CC1 -0.142%
Cc1cccc(NC(=O)CSc2nc3ccccc3nc2N2CCOCC2)c1C -14%
COc1ccc(N(C)C(=O)c2cn(C)c(=O)c3cc(OC)c(OC)cc23)cc1 -5.06%
CCc1ccc(N(CC)C(=O)c2cn(C)c(=O)c3cc(OC)c(OC)cc23)cc1 -2.63%
Cc1ccccc1NC(=O)CSc1nc2ccccc2c2nc(CCn3cncc3C)nn12 -6.79%
COc1cccc(-n2c(SCc3ccccc3C)nc3c([nH]c4ccccc43)c2=O)c1 -24.5%
CCc1nn(-c2ccccc2)c(Oc2cccc(C)c2)c1CCC(=O)N1CCOCC1 -4.72%

outcome, inactive:
CC(Cn1cncn1)NC(=O)c1cccc(S(=O)(=O)N2CCOCC2)c1 (stereo unspecified)
CN1C(=O)c2cccn2CC1CNC(=O)c1cccc2nccnc12 (stereo unspecified)
CCOc1ccc(C(=O)N(Cc2ccc(C(C)C)cc2)Cc2ccco2)cc1

Reference: PubChem BioAssay (NCATS)
